Hits are enriched below; roughly 7.9% of the tested compounds scored in any of these assays.
Marburg entry inh: qHTS for inhibitors of binding or entry into cells for Marburg Virus; Marburg virus pseudotyped entry inhibition, cell reporter; Potency, µM (titrated, usually from 37.8 µM), inactives show at the top dose activity change, negative = inhibition, most hits filed as inhibitors; 300,000 compounds, 1.8% hits; calls by dose curve; tested in HEK293 cells; note: potency is the fitted concentration of half-maximal effect
FMDV inh: High Throughput Screening for Foot and Mouth Disease Virus Antivirals | AID 1159524, 2015 | FMDV antiviral cell-based qHTS | Potency, µM (titrated, usually from 57.9 µM), without a hit: top-dose activity change, negative = inhibition, most hits filed as inhibitors | 410,000 compounds, 1.2% hits; calls by dose curve; tested in HEK293T cells; note: read-out not given here; potency is the fitted concentration of half-maximal effect; nearly all actives have a fitted effect of over 45% in size
Lassa entry inh: qHTS for Inhibitors of binding or entry into cells for Lassa Virus; Lassa virus pseudotype entry inhibition, cell reporter; Potency, µM (highest dose often 37.9 µM), without a hit: at the top dose activity change, negative = inhibition, actives largely listed as inhibitors; 300,000 compounds, 1.2% hits; AID 540256, 2011; calls by dose curve; tested in HEK293 cells; note: potency is the fitted concentration of half-maximal effect; nearly all actives have a fitted effect of over 50% in size
HCMV antiviral: qHTS Assay for inhibitors of the human cytomegalovirus (HCMV); HFF cells, HCMV-luciferase reporter, 72 h; hits give low values; activity change, negative = inhibition, % at 57.5 µM; 410,000 compounds, 4.5% hits; AID 1259415, 2018; in the data active = activity change below about -60%; inconclusive = no clear call, values can overlap the other calls; inactive = above about -39%
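Inhibition of viral replication was scored as loss of reporter luminescence in HFFs infected with HCMV-luciferase (MOI 1 PFU/cell) for 72 h; compounds tested at 2 doses, normalized to buffer and Salinomycin controls.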
HCV inh: qHTS Assay for Inhibitors of Hepatitis C Virus (HCV). Huh7.5.1 HCVcc-Cre infection, luciferase reporter, 44 h. 340,000 compounds, 3.4% hits. Potency, µM (top dose mostly 41.8 µM), for the others: at the highest dose activity change, negative = inhibition, hits mostly inhibitors; active = well fitted inhibition curve with a large enough effect; inconclusive = small, poorly fitted or top-dose-only effect, or another doubt; inactive = no such curve, though single readings can be large or run the other way; note: potency is the fitted concentration of half-maximal effect
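Infectious HCVcc-Cre (~0.5 moi) was added to cells just after compound, with cells seeded 4 h earlier at 1,000 per well. Luciferase activity after 44 h culture reported infection; substrate was incubated 15 min at room temperature before reading.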
* hit, by the source's call; u = inconclusive; x = no result shown; [ ] = another dose, or the depositor's remark. % is set by controls: 0 for no effect and ±100 for the full control effect.

SMILES	Marburg entry inh	FMDV inh	Lassa entry inh	HCMV antiviral	HCV inh
Cc1cc(C)cc(OCC(=O)NNC(=S)NC(=O)C2CC2)c1	u	u	-17.4%[46.1 µM]	-80.3*	-5.0%
COc1ccc(N2CCN(CCCNC(=O)c3cc(Nc4ccc(OC)cc4OC)nc4ccccc34)CC2)cc1	x	22.4µM*	u	-38.3	x
O=c1c2cc(N3CCOCC3)ccc2[nH]c(=S)n1Cc1ccc(Cl)cc1	4.0%	2.1%	u	-86.6*	u
CC(C)c1ccc(OCCCCN2CCCCC2)cc1	11.2µM*	-9.5%	18.0%	-27.3	u
CO[C@H]1[C@H](NC(=O)c2ccsc2)c2ccccc2C12CCN(Cc1cccc3ncccc13)CC2	x	-17.3%	x	x	x
COc1ccc(OCC(=O)N2CCN(c3nnc(-c4ccccc4)c4ccccc34)CC2)cc1	u	u	u	15.1	17.8µM*
N#Cc1c(-c2ccccc2)cc(-c2ccccc2)nc1SCC(=O)Nc1ccc(Cl)cc1	8.9%[46.1 µM]	13.6%	6.2%[46.1 µM]	6.0	x
COc1ccccc1C1CN(Cc2cccc(C)n2)Cc2ccccc2O1 (stereo not drawn)	x	0.0%	x	x	x
COc1cc(/C=N\NC(=O)c2ccc(-c3ccccc3)cc2)cc(Br)c1O	u	-6.2%	-5.6%	-68.4*	u
CCOc1cc2[nH]c(=S)n(Cc3ccc(C(=O)NCCCN4CCOCC4)cc3)c(=O)c2cc1OCC	x	-7.1%	x	-29.3	9.2%
CNC(=O)CCc1nc(-c2ccc(C(C)(C)C)cc2)no1	0.891µM*	6.3%	u	-22.9	-10.8%
Cc1ccc(S(=O)(=O)CC2CSc3nc4ccccc4n32)cc1 (stereo not drawn)	u	u	u	-71.9*	u
CCN(CC)CCNC(=O)c1ccc(NC(C)=O)cc1	u	-12.4%	25.1%	45.9	2.6%[8.37 µM]
COc1cccc(-c2cccc(NC(=O)C3CCN(Cc4cnn(C)c4)CC3)c2)c1	23.9%	-14.7%	6.7%	11.3	-3.2%
COc1ccccc1N(C)S(=O)(=O)c1ccc(C(=O)N(C)Cc2ccc(OC(F)F)cc2)cc1	11.2µM*	35.5µM*	u	-39.3	3.98µM*
COc1cccc(C(=O)Nc2ccc(NC(=O)c3ccco3)nc2)c1	u	47.9%	-8.4%	-16.1	-23.3%
C#CCCOC(=O)N1C2=NC3=C(C(=O)N(Cc4ccc5c(c4)OCO5)C3=O)C3N(C)c4ccccc4[C@]23C[C@H]1CO (stereo partly drawn)	-22.9%[14.2 µM]	x	u	x	x
COc1cc(OC)c(OC)cc1CN1CCCC(c2[nH]ncc2-c2cccc(C(F)(F)F)c2)C1 (stereo not drawn)	x	-6.6%	x	x	x
CCCCNCC(=O)Nc1ccc(NC(=O)CNCCCC)cc1	10µM*	-13.4%	-17.1%	-3.7	u
CCOC(=O)C1(C)C=C(Nc2ccc(C(=O)O)cc2)C(=O)N1c1ccc(C(=O)O)cc1 (stereo not drawn)	21.7%[46.1 µM]	0.0%	-1.4%[46.1 µM]	19.1	x
CC(C)Cn1c(C(C)C)nc([N+](=O)[O-])c1Sc1ccc(Cl)cn1	-28.8%	u	3.3%	-3.6	u
CCCCC(=O)NC(c1ccc(Cl)cc1Cl)c1ccc2cccnc2c1O (stereo not drawn)	u	10.3%	7.08µM*	-104.1*	u
Cc1cccc(-n2c(-c3ccccc3)cn3c4c(=O)[nH]c(=O)n(C)c4nc23)c1	-1.6%[46.1 µM]	-3.4%	u	5.0	x
COc1cccc2c1C1(CCCCC1)CC2NC(=O)C(F)(F)F (stereo not drawn)	-14.5%[14.2 µM]	x	x	x	x
CN(C)S(=O)(=O)c1ccc(NC(=O)CSc2nc3ccccc3n2-c2ccccc2)cc1	u	0.0%	18.4µM*	u	u
SMILES	Marburg entry inh	FMDV inh	Lassa entry inh	HCMV antiviral	HCV inh
CN1/C(=C/c2cccc[n+]2C)Sc2ccccc21	x	u	x	-96.5*	u
CCc1ccc(C(=O)CCC(=O)Nc2cccc(S(=O)(=O)N3CCCCC3)c2)cc1	u	-5.0%	-30.0%	-29.1	10µM*
COc1ccccc1Nc1nn2c(=O)c3ccc(C(=O)NCCc4ccccc4)cc3nc2s1	x	u	u	-99.2*	x
COc1cccc(/C=N/NC(=O)C(=O)Nc2ccccc2OC(F)(F)C(F)F)c1O	8.91µM*	-27.5%	u	-93.5*	u
CCN(C(=O)c1cccs1)c1nnc(-c2ccncc2)s1	-19.2%[46.1 µM]	10.7%	-8.4%	-64.6*	-0.1%
Cc1cc(NC(=O)c2ccc3c(c2)OCCO3)ccc1NC(=O)c1ccco1	u	2.4%	u	-4.6	u
CCOC(=O)Cn1c(S(=O)(=O)Cc2ccc(Cl)cc2)nc(-c2ccccc2)c1-c1ccccc1	u	-17.8%	u	u	35.5µM*
CCC(=O)N1CCN(c2cc(N3CCCC3)c(F)cc2[N+](=O)[O-])CC1	x	-25.5%	x	u	-0.6%
CCN1C(=NCc2ccc(OC)cc2)NC(c2ccccc2)C(C(=O)OC)=C1C (stereo not drawn)	-22.1%[14.2 µM]	x	x	x	x
CCOc1ncccc1C(=O)Nc1cc(C(F)(F)F)ccc1N1CCOCC1	x	-17.4%	x	-67.2*	-26.6%
O=C1CCC[C@H]2[C@@H](Cc3ccccc3)[C@@H](NS(=O)(=O)Cc3ccccc3)CC[C@]23CCCN13	x	x	x	-16.9	x
COC(=O)C(CC(=O)c1ccc(Cl)cc1)c1ccccc1 (stereo not drawn)	18.5%	3.8%	u	-101.1*	3.5%
O=C(Nc1ccc(NC(=O)c2ccccc2F)cn1)c1ccco1	3.98µM*	-43.5%	u	30.0	-1.1%
COc1ccc(OC)c(CN2CCOc3ccc(C(O)c4cccnc4)cc3C2)c1 (stereo not drawn)	x	-4.2%	x	x	x
CC(=O)c1cccc(NC(=S)NCCC2=CCCCC2)c1	u	-0.1%	u	u	11.2µM*
CCOc1ccc(S(=O)(=O)Nc2ccc3c(c2)c(C(C)=O)c(C)n3S(=O)(=O)c2ccc(OCC)cc2)cc1	x	-16.9%	u	0.6	x
O=C(c1ccc(S(=O)(=O)NCc2ccco2)cc1)N1CCN(Cc2ccccc2)CC1	10.9%[46.1 µM]	-15.9%	u	-34.4	u
CCOC(=O)C(C)N1C(=O)S/C(=C/c2cc(C)n(-c3ccccn3)c2C)C1=O (stereo not drawn)	u	-11.4%	4.8%	24.1	10µM*
COc1ccc(-n2nc3cc(C)c(NC(=O)c4ccc(-c5ccc(Br)cc5)o4)cc3n2)cc1	x	45.8%	29.7%[46.1 µM]	61.3	x
Cc1nc(C)c(-c2ccc(SCc3ccc([N+](=O)[O-])cc3)nn2)s1	x	-28.7%	x	u	31.6µM*
CCOC(=O)c1cc(S(=O)(=O)N2CCN(c3ccc(OC)cc3)CC2)[nH]n1	x	32.2%	23.7%[46.1 µM]	-112.3*	x
O=C(Cn1nnc(-c2ccc(F)cc2)n1)Nc1cccc(S(=O)(=O)N2CCCC2)c1	x	-24.7%	x	-60.1*	22.4µM*
Cc1noc2ncnc(NCc3ccc(Cl)cc3)c12	x	u	1.2%[46.1 µM]	u	x
CC(=O)Nc1ccc(Oc2nc(-c3ccccn3)nc3ccccc23)cc1	u	u	u	-102.2*	u

Assay outcomes (PubChem)
